Assay results reported in the supplement of paper PMC7411054.
Counter-ions that a name gives are not always drawn.

Experiments:
Test in all cases: phenotypically active (imaging signature differs from DMSO and reproducible) at any of 0.3-9 uM (binary (1 = active, 0 = inactive)); higher = active
Settings in all cases: treatment time: 24 h
[1] = test system: A549-ACTB-RAB5A
In short: (§1)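 Cells from fifteen gene-edited reporter lines (A549, HepG2 and WPMY1) were treated for 24 h at 0.3, 1, 3 or 9 µM and imaged live, four wells per condition. Features were normalised per well to solvent control wells. A condition deviated if ≥3 of 4 wells passed the 95th percentile of control Euclidean distances and was reproducible if its median replicate Pearson correlation beat the 95th percentile of non-replicates; phenotypic activity needed both.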

[2] = test system: A549-CANX-COX4
In short: as §1

[3] = test system: A549-GM130-SQSTM1
In short: as §1

[4] = test system: A549-TP53BP1-CLTA
In short: as §1

[5] = test system: A549-TUBA1B-RELA
In short: as §1

[6] = test system: HepG2-ACTB-RAB5A
In short: as §1

[7] = test system: HepG2-CANX-COX4
In short: as §1

[8] = test system: HepG2-GM130-SQSTM1
In short: as §1

[9] = test system: HepG2-TP53BP1-CLTA
In short: as §1

[10] = test system: HepG2-TUBA1B-RELA
In short: as §1

[11] = test system: WPMY1-ACTB-RAB5A
In short: as §1

[12] = test system: WPMY1-CANX-COX4
In short: as §1

[13] = test system: WPMY1-GM130-SQSTM1
In short: as §1

[14] = test system: WPMY1-TP53BP1-CLTA
In short: as §1

[15] = test system: WPMY1-TUBA1B-RELA
In short: as §1

Measured: phenotypically active

CN(C)NC(=O)CCC(=O)O [Daminozide]
inactive: [1] 0 | [2] 0 | [3] 0 | [4] 0 | [5] 0 | [6] 0 | [7] 0 | [8] 0 | [9] 0 | [10] 0 | [11] 0 | [12] 0 | [13] 0 | [14] 0 | [15] 0

CCN1C[C@]2(COC)CC[C@H](O)[C@@]34[C@@H]5C[C@H]6[C@H](OC(C)=O)[C@@H]5[C@](O)(C[C@@H]6OC)[C@H](C[C@H]23)[C@H]14 [Condelphine]
inactive: [1] 0 | [2] 0 | [3] 0 | [4] 0 | [5] 0 | [6] 0 | [7] 0 | [8] 0 | [9] 0 | [10] 0 | [11] 0 | [12] 0 | [13] 0 | [14] 0 | [15] 0

C/C=C1\C[C@@H](C)[C@](O)(CO)C(=O)OCC2=CCN3CC[C@@H](OC1=O)[C@@H]23 [Retrorsine]
inactive: [1] 0 | [2] 0 | [3] 0 | [4] 0 | [5] 0 | [6] 0 | [7] 0 | [8] 0 | [9] 0 | [10] 0 | [11] 0 | [12] 0 | [13] 0 | [14] 0 | [15] 0

CC(C)[N+](C)(CCC(C(N)=O)(c1ccccc1)c1ccccc1)C(C)C [isopropamide-iodide]
inactive: [1] 0 | [2] 0 | [3] 0 | [4] 0 | [5] 0 | [6] 0 | [7] 0 | [8] 0 | [9] 0 | [10] 0 | [11] 0 | [12] 0 | [13] 0 | [14] 0 | [15] 0

COc1ccc(C(=O)Cc2c(CCN(C)C)cc3c(c2OC)OCO3)c(C(=O)O)c1OC [Narcétine]
inactive: [1] 0 | [2] 0 | [3] 0 | [4] 0 | [5] 0 | [6] 0 | [7] 0 | [8] 0 | [9] 0 | [10] 0 | [11] 0 | [12] 0 | [13] 0 | [14] 0 | [15] 0

C[C@]12Cc3cn[nH]c3C[C@@H]1CC[C@@H]1[C@@H]2CC[C@@]2(C)[C@H]1CC[C@]2(C)O [stanozolol]
inactive: [1] 0 | [2] 0 | [3] 0 | [4] 0 | [5] 0 | [6] 0 | [7] 0 | [8] 0 | [9] 0 | [10] 0 | [11] 0 | [12] 0 | [13] 0 | [14] 0 | [15] 0

C[C@]12COC(=O)C[C@@H]1CC[C@@H]1[C@@H]2CC[C@@]2(C)[C@H]1CC[C@]2(C)O [oxandrolone]
inactive: [1] 0 | [2] 0 | [3] 0 | [4] 0 | [5] 0 | [6] 0 | [7] 0 | [8] 0 | [9] 0 | [10] 0 | [11] 0 | [12] 0 | [13] 0 | [14] 0 | [15] 0

CNCC(O)c1ccc(O)c(OC)c1 (stereo not drawn) [Metanephrine hydrochloride DL]
inactive: [1] 0 | [2] 0 | [3] 0 | [4] 0 | [5] 0 | [6] 0 | [7] 0 | [8] 0 | [9] 0 | [10] 0 | [11] 0 | [12] 0 | [13] 0 | [14] 0 | [15] 0

CC(=O)O[C@H]1C[C@@H]2CC[C@@H]3[C@H](CC[C@@]4(C)[C@H]3C[C@H]([N+]3(C)CCCCC3)[C@@H]4OC(C)=O)[C@@]2(C)C[C@@H]1[N+]1(C)CCCCC1 [pancuronium]
inactive: [1] 0 | [2] 0 | [3] 0 | [4] 0 | [5] 0 | [6] 0 | [7] 0 | [8] 0 | [9] 0 | [10] 0 | [11] 0 | [12] 0 | [13] 0 | [14] 0 | [15] 0

O=C1CCC[C@@H]2[C@H]3CCCN4CCC[C@@H](CN12)[C@@H]34 [Matrine]
inactive: [1] 0 | [2] 0 | [3] 0 | [4] 0 | [5] 0 | [6] 0 | [7] 0 | [8] 0 | [9] 0 | [10] 0 | [11] 0 | [12] 0 | [13] 0 | [14] 0 | [15] 0

COC1=CC(=O)O[C@@H](/C=C/c2ccccc2)C1 [Kawain]
inactive: [1] 0 | [2] 0 | [3] 0 | [4] 0 | [5] 0 | [6] 0 | [7] 0 | [8] 0 | [9] 0 | [10] 0 | [11] 0 | [12] 0 | [13] 0 | [14] 0 | [15] 0
